“And” between values parts separate entries of the source, which are not always exact repeats. Identical values can stand only once. About 83,000 compounds went through this panel and 20% of them were active in at least one assay; those are over-represented in the sample as a whole.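 Values shown are percent growth following 48 h exposure of cells in 96-well plates to a single concentration of compound; below 10 was considered active.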 The source made the active and inactive calls.

25 compounds from PubChem BioAssay (NCI) can be followed below.

The test system of this assay is UACC-62 melanoma. In words: NCI-60 one-dose screen, 48 h (100 = growth as untreated, 0 = no growth, -100 = all killed). The following applies: 10 µM unless noted.
Regarding `COC(=O)[C@]1(C)CCC[C@@]2(C)[C@@H]3C[C@@H]4[C@H]5C[C@@]3(CC[C@@H]21)C[C@@]45C`, the growth was -98.2% [100 µM] (active) and -85.1% [100 µM] (active).
Under `COc1ccc2c(c1)C(OC)C1c3c(cc4c(c3-2)OCO4)CCN1C` (stereo not given) stands -93.1% [100 µM] (active) and -89.5% [100 µM] (active); under `COc1ccc(Nc2nc3ccc(C(F)(F)F)cc3nc2C(=O)O)cc1`, -46.2% [100 µM] (active) and -91.5% [100 µM] (active).
Regarding `COc1c(/C=C/C=O)cc2c(c1OC)OCO2`, the growth is -90.2% [100 µM] (active) and -97.4% [100 µM] (active).
Take `C=C1C(=O)OC2CC3(C)CCCC(C)C3=CC12` (stereo not given): the growth is -100% [100 µM] (active) and -93.9% [100 µM] (active).
For `O=C(O)CCCOc1cc(-c2ccccc2F)nc2cc3c(cc12)OCO3` the value was 11.6% [100 µM] (inactive) and -54.7% [100 µM] (active); for `O=C(/C=C/c1ccccc1)CCC1C(=O)c2ccccc2C1=O`, 41.6% [100 µM] (inactive) and 19.1% [100 µM] (inactive).
Take `CCOc1cc2c(cc1O)/C(=N\OC)C[C@@H]1[C@@H]2CC[C@]2(C)[C@@H](O)CC[C@@H]12`: the growth is -31.9% [100 µM] (active) and -75.8% [100 µM] (active).
Turning to `C[C@@H]1CCC([C@@H](C)[C@H]2CC[C@H]3[C@@H]4CC[C@H]5C[C@@H](O)CC[C@]5(C)[C@H]4CC[C@]23C)=NC1`, the growth is -45.8% [100 µM] (active) and -54.1% [100 µM] (active).
As to `CC1=C(Cl)C[C@@H](/C(C)=C\Cl)O[C@@]1(O)C(Br)Br`, the growth is 70.8% [100 µM] (inactive) and -44.8% [100 µM] (active).
Under `CN1CCc2cc3c(c4c2C1C(O)c1ccccc1-4)OCO3` (stereo not given) stands -88.3% [100 µM] (active) and -88.4% [100 µM] (active); under `N=C1C(=N)c2ccccc2-c2ccccc21`, 53.6% [100 µM] (inactive) and -56.4% [100 µM] (active); under `Cc1ccc(/C=N/Nc2cc(C)c3cccc(C)c3n2)s1`, -91.7% [100 µM] (active) and -100% [100 µM] (active).
On to `C=C(C)C1CC2(C)C(C)CC(O)CC2C(OC(=O)C=C(C)C)C1O` (stereo not given), for which the growth is 9.73% [100 µM] (active) and 41.9% [100 µM] (inactive).
Under `On1c(-c2ccccc2)nc2ccccc2c1=S` stands -68.5% [100 µM] (active) and -97.5% [100 µM] (active); under `C=C1C(=O)C2=CC1CCC(=O)C1(C)CCC(OC(C)=O)C(C)(C)C1CC2O` (stereo not given), -95.4% [100 µM] (active) and -100% [100 µM] (active); under `COc1ccc(OC)c(Cc2cnc3nc(N)nc(N)c3c2C)c1`, 1.25% [100 µM] (active) and -100% [100 µM] (active).
Consider `C=C(CO)C(=O)OC1CC(=C)C2CC(O)C(C)C2C2OC(=O)C(=C)C12` (stereo not given), for which the growth is 60.1% [100 µM] (inactive) and -100% [100 µM] (active).
For `Cn1c(COC(=O)NC2CCCCC2)c(COC(=O)NC2CCCCC2)c2ccc3cc(Cl)c(Cl)cc3c21` the value was -50.6% [100 µM] (active).
On to `C=CCO/N=C/c1cc(NC(=S)c2ccoc2C)ccc1Cl`, for which the growth is -98.8% [100 µM] (active) and -100% [100 µM] (active).
Regarding `CC1(C)CCC[C@]2(C)[C@@H](C=O)C(C=O)=CC[C@@H]12`, the growth was -87.9% [100 µM] (active) and 4.13% [100 µM] (active).
For the compound `CC1=CC[C@@H]2[C@@H](CC[C@@]2(C)O)C(C)(C)[C@H]1CC[C@@H]1[C@@]2(C)CC[C@@H](O)C(C)(C)O[C@@H]2CC[C@]1(C)O`, the growth is -81.4% [100 µM] (active) and -96.9% [100 µM] (active).
As to `S=C1NC2=C(COc3ccccc32)C(c2ccc(Cl)cc2)N1` (stereo not given), the growth is -56.9% [100 µM] (active) and -100% [100 µM] (active).
In the case of `CCOC(=O)COc1cc(-c2ccccc2F)nc2cc3c(cc12)OCO3`, the growth is 69.3% [100 µM] (inactive) and 35.8% [100 µM] (inactive).
Under `CC(C)(C)N/N=C(/Cc1nc2c3c(ccc2[nH]c1=O)C(=O)c1ccccc1C3=O)C(=O)NC1=C(Cl)C(=O)c2ccccc2C1=O` stands 22.1% [100 µM] (inactive) and 1.57% [100 µM] (active).
